{"source": "ChEMBL document CHEMBL3988442", "about": "“University of Dundee, Small-Polar-MMV Screening Library” (2021)", "note": "Where “and” joins values, the source holds several entries; their conditions need not be identical. Identical values can stand only once. In all, about 67,000 compounds went through this assay and about 40 (0.06%) showed an effect of 50% or more. This excerpt belongs to a sample that is enriched for strong results.", "data": [{"molecular_target": "T1, Coenzyme A biosynthesis bifunctional protein CoaBC (Mycobacterium tuberculosis (strain ATCC 25618 / H37Rv)) (UniProt P9WNZ1)", "T1 sequence (whole entry)": "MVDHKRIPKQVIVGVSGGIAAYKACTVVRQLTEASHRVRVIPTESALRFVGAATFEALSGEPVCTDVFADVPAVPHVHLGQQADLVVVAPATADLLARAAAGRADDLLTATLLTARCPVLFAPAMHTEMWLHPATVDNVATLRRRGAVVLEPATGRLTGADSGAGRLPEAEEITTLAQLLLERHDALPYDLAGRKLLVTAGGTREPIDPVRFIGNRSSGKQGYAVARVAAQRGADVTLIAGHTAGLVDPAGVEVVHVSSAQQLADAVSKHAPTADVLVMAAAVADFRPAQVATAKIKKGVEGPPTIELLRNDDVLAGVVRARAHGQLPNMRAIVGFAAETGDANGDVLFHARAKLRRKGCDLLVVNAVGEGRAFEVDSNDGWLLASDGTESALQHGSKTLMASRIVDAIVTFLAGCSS", "experiment": "Biomol Green assay for MtCoaBC inhibitor, OD650 read", "assay_type": "functional", "parameters": "scale not given: in the data most compounds retested in dose-response had high values", "conditions": "30 µM", "values": [{"smiles": "Cc1cccc(CN2CC[C@H]3[C@H]2CCN3Cc2cnn(C)c2)n1", "Percent Effect": "-4.59%"}, {"smiles": "O=C1CC(c2ccc(O)cc2)c2sc(C(=O)O)c(-c3ccccc3)c2N1", "note": "(configuration not stated)", "Percent Effect": "1.28%"}, {"smiles": "CCOCC1CN(C(=O)N2CCCC2)Cc2cnn(C)c21", "note": "(configuration not stated)", "Percent Effect": "-2.1%"}, {"smiles": "CC(C)CCN1C[C@H]2C[C@H](C(=O)N3CCCC3)[C@@H](C1)O2", "Percent Effect": "1.46%"}, {"smiles": "O=C1[C@H]2CN(C3CCOC3)C[C@H]2CN1c1ccccc1", "note": "(some centres not stated)", "Percent Effect": "2.66%"}, {"smiles": "CCO[C@H]1CN(C(=O)c2ccnnc2)[C@@H]2COC[C@H]12", "Percent Effect": "-7.56%"}, {"smiles": "O=C1CC[C@H]2CN(c3ncc(F)cn3)CC[C@H]2N1CCc1c[nH]cn1", "Percent Effect": "-3.02%"}, {"smiles": "CCS(=O)(=O)N1CC[C@H]2CO[C@H](CN(C)C)[C@H]2C1", "Percent Effect": "-0.203%"}, {"smiles": "Cc1ccc(N2CC[C@@]3(O)CCN(S(C)(=O)=O)C[C@H]3C2)nn1", "Percent Effect": "-0.123%"}, {"smiles": "CN(Cc1nnc2n1CCC2)S(=O)(=O)c1cc(Br)ccc1Br", "Percent Effect": "3.23%"}, {"smiles": "COc1cc(N2CC[C@@H]3O[C@H](C(=O)NCC4CC4)C[C@@H]32)ncn1", "Percent Effect": "-0.37%"}, {"smiles": "O=C(NCC1CC1)[C@@H]1CCO[C@@H]2CCN(c3ncccn3)C[C@@H]21", "Percent Effect": "0.323%"}, {"smiles": "CS(=O)(=O)N1CC[C@H]2[C@H](C[C@@H](Cn3cncn3)N2CC2CC2)C1", "Percent Effect": "5%"}, {"smiles": "COCc1nc2cc(NCc3ccc(C)o3)ccc2o1", "Percent Effect": "13%"}, {"smiles": "COc1cc(CNC2CCc3nc(C)nn3C2)cc2c1OCCO2", "note": "(configuration not stated)", "Percent Effect": "-5.17%"}, {"smiles": "Cc1cnn(CC2CCCN2Cc2ncc(-c3ccccc3)o2)c1", "note": "(configuration not stated)", "Percent Effect": "2.73%"}, {"smiles": "C[C@H]1C[C@H]2CN(C(=O)c3ccncn3)CC[C@@H]2O1", "Percent Effect": "3.76%"}, {"smiles": "Cc1csc(CN2CC[C@H]3C[C@H](c4nc(C)no4)O[C@@H]3C2)n1", "Percent Effect": "-2.84%"}, {"smiles": "COCCN1CCC2(CC1)CN(CCn1cccn1)C(=O)CO2", "Percent Effect": "-1.25%"}, {"smiles": "COc1cc(C2CC(=O)c3c(O)cc(O)cc3O2)ccc1O", "note": "(configuration not stated)", "Percent Effect": "7%"}, {"smiles": "O=C1NCCO[C@H]2CN(C(=O)c3cccs3)CC[C@@H]12", "Percent Effect": "2.96%"}, {"smiles": "Cn1cc(CN2CC[C@@H]3[C@@H]2CCN3C(=O)c2cccc(F)c2)cn1", "Percent Effect": "5.07%"}, {"smiles": "COCCNC(=O)[C@H]1CN(Cc2sccc2C)C[C@H]2OCC[C@@H]12", "Percent Effect": "2.59%"}, {"smiles": "CCOC(=O)[C@]12CCCN(Cc3ccco3)C[C@H]1CN(CCN(C)C)C2", "Percent Effect": "3.17%"}, {"smiles": "Cc1cccc2c1nc(COCC(=O)O)n2-c1ccsc1", "Percent Effect": "5.35%"}, {"smiles": "Cc1cn[nH]c1C1COCCN1Cc1ccsc1", "note": "(configuration not stated)", "Percent Effect": "-1.45%"}, {"smiles": "O=C(c1ccco1)N1CC[C@@H]2[C@H]1CCC(=O)N2c1ccccc1", "Percent Effect": "3.58%"}, {"smiles": "Cc1nc(CN2CC[C@H]3[C@@H]2CCC(=O)N3c2cnn(C)c2)cs1", "Percent Effect": "-3.58%"}, {"smiles": "c1cc(COC[C@@]23CCC[C@@H]2CN(C2CCOCC2)C3)ccn1", "Percent Effect": "6.42%"}, {"smiles": "O=C(c1ccc[nH]1)N1C[C@H]2CN(Cc3cccc(F)c3)C(=O)[C@H]2C1", "Percent Effect": "8.74%"}, {"smiles": "COC[C@@]12CC[C@@H](N3CCOCC3)C[C@H]1CCN(c1cnccn1)C2", "Percent Effect": "-5.95%"}, {"smiles": "CN(Cc1cnccn1)C(=O)[C@@]12CNC[C@@H]1CN(Cc1ccccc1)C2", "Percent Effect": "2.15%"}, {"smiles": "Cn1cc(C(=O)N2CC[C@@]3(O)CCN(C4CCCCC4)C[C@H]3C2)cn1", "Percent Effect": "0.467%"}, {"smiles": "CC1CCN(C(=O)[C@@H]2CC[C@@H]3[C@@H](CCN3c3ncc(F)cn3)O2)CC1", "Percent Effect": "-4.84%"}, {"smiles": "CCc1nc2n(n1)CC(NCc1cc(OC)c3c(c1)OCO3)CC2", "note": "(configuration not stated)", "Percent Effect": "-7.88%"}, {"smiles": "COc1ccc(CCC2CCCN(CC(=O)O)C2)cc1", "note": "(configuration not stated)", "Percent Effect": "0.988%"}, {"smiles": "CN(C)C(C(=O)N1CCC(CCO)CC1)c1ccccc1F", "note": "(configuration not stated)", "Percent Effect": "10.1%"}, {"smiles": "O=C(NC1CCN(C2CC2)C1)c1cn(-c2ccc(F)cc2)nn1", "note": "(configuration not stated)", "Percent Effect": "-3.95%"}, {"smiles": "Cc1ccsc1CN1C[C@@H]2COC[C@]2(CNC(=O)c2ccco2)C1", "Percent Effect": "2.1%"}, {"smiles": "CN1CCC(C)(CNC(=O)c2ccc(SCc3cccnc3)cc2)CC1", "Percent Effect": "-1.65%"}, {"smiles": "CC(C)CC(NC(=O)c1ccco1)c1nc2cccnc2n1C", "note": "(configuration not stated)", "Percent Effect": "-9.45%"}, {"smiles": "COCC(=O)NC(CC(C)C)c1nc2cccnc2n1C", "note": "(configuration not stated)", "Percent Effect": "-0.123%"}, {"smiles": "COc1cccc(CC(=O)N2CC[C@H]3[C@@H]2CCC(=O)N3C)c1", "Percent Effect": "-4.44%"}, {"smiles": "CCS(=O)(=O)N1C[C@H]2CN(Cc3cccc(F)c3)C(=O)[C@H]2C1", "Percent Effect": "-7.25%"}, {"smiles": "CC(C)(C)OC(=O)NCC(=O)NCc1ccc(Cl)s1", "Percent Effect": "7.73%"}, {"smiles": "CCCS(=O)(=O)N1C[C@@H]2CN(Cc3cnn(C)c3)CCO[C@@H]2C1", "Percent Effect": "4%"}, {"smiles": "COc1cc(N2CCC[C@]3(C(=O)O)CN(C(C)C)C[C@@H]3C2)ncn1", "Percent Effect": "-10.7%"}, {"smiles": "Cc1occc1C(=O)N1C[C@H]2CCCC(OCc3cccnc3)[C@H]2C1", "note": "(some centres not stated)", "Percent Effect": "7.49%"}, {"smiles": "Cc1ccc(CN2CC[C@H]3OCC[C@@H](C(=O)NC4CC4)[C@@H]3C2)o1", "Percent Effect": "3.34%"}, {"smiles": "O=C(NCC1CCOCC1)[C@@H]1C[C@@H]2[C@@H](CCN2Cc2ccoc2)O1", "Percent Effect": "2.96%"}, {"smiles": "COc1ccc(CN2C[C@H]3CCC[C@@H](CN(C)C4CC4)[C@H]3C2)cn1", "Percent Effect": "-25.8%"}, {"smiles": "COc1cc(O)cc2c1C(=O)CC(c1ccc(O)cc1)O2", "note": "(configuration not stated)", "Percent Effect": "65.2% and 48.7%"}, {"smiles": "CC(NC(=O)CN1CCCC1=O)c1ccc(Cl)s1", "note": "(configuration not stated)", "Percent Effect": "-0.806%"}, {"smiles": "COC1CCN(CCNC(=O)NCC(C)c2cccc(C)c2)CC1", "note": "(configuration not stated)", "Percent Effect": "-16.8%"}, {"smiles": "Cc1ccc(N2CC[C@H]3OCC[C@@]3(C(=O)N(C)C)C2)nn1", "Percent Effect": "2.24%"}, {"smiles": "CN1CCCCC1c1cncc(N2CCC(O)CC2)n1", "note": "(configuration not stated)", "Percent Effect": "-0.526%"}, {"smiles": "CC(C)C(NC(=O)NCC1CC1)c1nnc2n1CCC2", "note": "(configuration not stated)", "Percent Effect": "-0.508%"}, {"smiles": "CNC(=O)[C@H]1C[C@@H]2CN(S(=O)(=O)c3ccc(C)cc3)C[C@@H]2N1C", "Percent Effect": "1.63%"}, {"smiles": "COc1cccc(CN2C[C@H]3CC[C@H]2C3)c1OCCN1CCOCC1", "Percent Effect": "4.29%"}, {"smiles": "Cc1cc(S(=O)(=O)Nc2cccc(I)c2)sc1C(=O)O", "Percent Effect": "2.58%"}, {"smiles": "COc1ccc(C2CC(=O)c3c(O)cc(O)cc3O2)cc1O", "note": "(configuration not stated)", "Percent Effect": "17.8%"}, {"smiles": "O=C(c1ccsc1)N1CCO[C@@H]2CN(Cc3cccs3)C[C@@H]2C1", "Percent Effect": "-4.58%"}, {"smiles": "COCCN1C(=O)[C@]2(CC[C@@H]3CN(S(=O)(=O)CC(C)C)C[C@@H]32)N=C1C", "Percent Effect": "-3.81%"}, {"smiles": "CN(C)CCN1CCO[C@H]2CN(C(=O)c3ccsc3)C[C@H]21", "Percent Effect": "0.976%"}, {"smiles": "COCCC(Cc1cccc(Br)c1)C(=O)N(C)C", "note": "(configuration not stated)", "Percent Effect": "-3.54%"}, {"smiles": "O=C1OCCN1CC(=O)N1C[C@H]2CC[C@@H]1CN(C(=O)c1cccnc1)C2", "Percent Effect": "7.56%"}, {"smiles": "O=C(NCCC(=O)N1CCCC1)c1cccnc1", "Percent Effect": "0.943%"}]}]}
